# Measured values from publication PMC7862700, “An all-to-all approach to the identification of sequence-specific readers for epigenetic DNA modifications on cytosine”.
# Assays:
# Assay in all cases: DAPPL (digital affinity profiling via proximity ligation, sequencing); 10 mM Tris-HCl pH 7.5, 50 mM NaCl, 1 mM DTT, 4% glycerol, room temperature, 30 min; GST-TFs on glutathione beads, 16-mer random dsDNA library, 0.1% formaldehyde crosslink after washing; high values mean tight binding
# FEV = biological target: T1, FEV (Homo sapiens, UniProt Q99581 1-238); details: protein: recombinant; tags: N-terminal GST; dsDNA, one strand shown
# T1 sequence: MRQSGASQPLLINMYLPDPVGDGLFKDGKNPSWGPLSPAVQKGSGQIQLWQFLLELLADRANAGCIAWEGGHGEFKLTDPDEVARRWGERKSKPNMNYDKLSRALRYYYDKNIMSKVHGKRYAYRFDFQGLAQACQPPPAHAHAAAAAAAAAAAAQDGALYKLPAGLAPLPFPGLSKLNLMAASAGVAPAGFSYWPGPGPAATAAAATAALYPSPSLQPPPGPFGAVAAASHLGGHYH
# How it was run: (§1)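 Yeast served to express human transcription factors as GST fusions, which were then captured on glutathione beads and labelled with DNA barcodes. Pooled with a tag-only sample, they were incubated with 200 nmole of a 16-mer random double-stranded DNA library for 30 min at room temperature in Tris/NaCl/DTT/glycerol buffer, washed, crosslinked with 0.1% formaldehyde, ligated by proximity, amplified by PCR and sequenced. Dividing each hexamer's read frequency for a factor by its frequency for the tag-only sample gives the binding signal.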
# ETV5 = ETV5 (Homo sapiens, UniProt P41161 1-510); details: protein: recombinant; tags: N-terminal GST; dsDNA, one strand shown
# How it was run: as §1
# HSF1 = HSF1 (Homo sapiens, UniProt Q00613 1-529); details: protein: recombinant; tags: N-terminal GST; chain copies: 3; dsDNA, one strand shown
# How it was run: as §1
# SPIC = biological target: T2, SPIC (Homo sapiens, UniProt Q8N5J4 1-248); details: protein: recombinant; tags: N-terminal GST; dsDNA, one strand shown
# T2 sequence: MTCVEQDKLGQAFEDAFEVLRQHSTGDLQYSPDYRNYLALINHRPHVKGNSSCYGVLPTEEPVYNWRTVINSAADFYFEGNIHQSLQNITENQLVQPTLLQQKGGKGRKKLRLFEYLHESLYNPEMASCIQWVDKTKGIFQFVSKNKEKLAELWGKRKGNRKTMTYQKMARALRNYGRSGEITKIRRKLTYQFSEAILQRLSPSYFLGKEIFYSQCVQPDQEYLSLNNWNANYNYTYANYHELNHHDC
# How it was run: as §1
# ELF4 = ELF4 (Homo sapiens, UniProt Q99607 1-663); details: protein: recombinant; tags: N-terminal GST; dsDNA, one strand shown
# How it was run: as §1
# ELK4 = biological target: T3, ELK4 (Homo sapiens, UniProt P28324-2 1-405); details: protein: recombinant; tags: N-terminal GST; dsDNA, one strand shown
# T3 sequence: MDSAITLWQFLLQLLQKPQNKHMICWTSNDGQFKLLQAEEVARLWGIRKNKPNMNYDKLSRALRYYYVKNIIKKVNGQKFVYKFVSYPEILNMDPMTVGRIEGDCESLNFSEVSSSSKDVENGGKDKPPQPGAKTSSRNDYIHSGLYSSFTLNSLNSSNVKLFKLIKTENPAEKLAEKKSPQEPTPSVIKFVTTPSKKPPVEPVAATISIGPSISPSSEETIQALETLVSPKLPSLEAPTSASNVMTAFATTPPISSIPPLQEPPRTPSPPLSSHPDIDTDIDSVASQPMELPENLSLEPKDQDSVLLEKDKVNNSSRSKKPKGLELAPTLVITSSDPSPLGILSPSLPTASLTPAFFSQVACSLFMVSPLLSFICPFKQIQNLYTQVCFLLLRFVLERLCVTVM
# How it was run: as §1
# ETV2 = biological target: T4, ETV2 (Homo sapiens, UniProt O00321 1-342); details: protein: recombinant; tags: N-terminal GST; dsDNA, one strand shown
# T4 sequence: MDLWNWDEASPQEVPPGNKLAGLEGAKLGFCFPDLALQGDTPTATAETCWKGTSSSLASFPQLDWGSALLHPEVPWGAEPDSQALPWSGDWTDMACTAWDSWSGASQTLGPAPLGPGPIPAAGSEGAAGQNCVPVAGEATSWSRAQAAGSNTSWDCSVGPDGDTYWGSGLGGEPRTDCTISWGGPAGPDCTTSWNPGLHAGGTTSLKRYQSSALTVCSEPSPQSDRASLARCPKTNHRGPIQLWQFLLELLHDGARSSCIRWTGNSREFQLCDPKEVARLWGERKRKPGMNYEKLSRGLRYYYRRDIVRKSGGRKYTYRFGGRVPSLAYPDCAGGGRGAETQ
# How it was run: as §1
# ELF3 = biological target: T5, ELF3 (Homo sapiens, UniProt P78545 1-371); details: protein: recombinant; tags: N-terminal GST; dsDNA, one strand shown
# T5 sequence: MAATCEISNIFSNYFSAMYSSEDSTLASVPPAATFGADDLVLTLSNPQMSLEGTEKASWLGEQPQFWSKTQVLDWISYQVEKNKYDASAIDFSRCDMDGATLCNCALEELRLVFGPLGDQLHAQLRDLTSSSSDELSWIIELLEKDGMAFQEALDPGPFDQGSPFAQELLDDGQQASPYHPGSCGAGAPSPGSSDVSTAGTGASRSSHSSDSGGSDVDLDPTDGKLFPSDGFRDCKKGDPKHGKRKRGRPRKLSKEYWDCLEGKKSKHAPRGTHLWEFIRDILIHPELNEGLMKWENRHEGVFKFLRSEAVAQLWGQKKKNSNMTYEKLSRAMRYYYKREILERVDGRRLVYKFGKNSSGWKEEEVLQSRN
# How it was run: as §1
# CRX = CRX (Homo sapiens, UniProt O43186 1-299); details: protein: recombinant; tags: N-terminal GST; dsDNA, one strand shown
# How it was run: as §1
# ETV1 = ETV1 (Homo sapiens, UniProt P50549 1-477); details: protein: recombinant; tags: N-terminal GST; dsDNA, one strand shown
# How it was run: as §1
# ERF = biological target: T6, ERF (Homo sapiens, UniProt P50548 1-548); details: protein: recombinant; tags: N-terminal GST; dsDNA, one strand shown
# T6 sequence: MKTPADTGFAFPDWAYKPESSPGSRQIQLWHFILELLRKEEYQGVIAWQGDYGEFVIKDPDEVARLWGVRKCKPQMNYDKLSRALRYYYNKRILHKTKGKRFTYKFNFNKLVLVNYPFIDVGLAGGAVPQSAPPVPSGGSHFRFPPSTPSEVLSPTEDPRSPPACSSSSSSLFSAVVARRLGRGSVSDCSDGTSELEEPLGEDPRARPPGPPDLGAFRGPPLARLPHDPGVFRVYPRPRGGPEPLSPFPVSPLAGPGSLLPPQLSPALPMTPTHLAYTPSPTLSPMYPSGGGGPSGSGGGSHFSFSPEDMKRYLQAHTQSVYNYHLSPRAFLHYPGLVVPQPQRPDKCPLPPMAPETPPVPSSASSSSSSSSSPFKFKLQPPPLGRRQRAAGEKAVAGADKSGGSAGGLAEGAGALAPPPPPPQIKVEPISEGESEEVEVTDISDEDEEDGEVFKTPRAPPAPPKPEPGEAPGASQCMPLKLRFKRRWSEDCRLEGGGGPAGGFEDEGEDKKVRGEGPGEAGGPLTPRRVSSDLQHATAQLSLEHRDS
# How it was run: as §1
# ETV3L = biological target: T7, ETV3L (Homo sapiens, UniProt Q6ZN32 1-361); details: protein: recombinant; tags: N-terminal GST; dsDNA, one strand shown
# T7 sequence: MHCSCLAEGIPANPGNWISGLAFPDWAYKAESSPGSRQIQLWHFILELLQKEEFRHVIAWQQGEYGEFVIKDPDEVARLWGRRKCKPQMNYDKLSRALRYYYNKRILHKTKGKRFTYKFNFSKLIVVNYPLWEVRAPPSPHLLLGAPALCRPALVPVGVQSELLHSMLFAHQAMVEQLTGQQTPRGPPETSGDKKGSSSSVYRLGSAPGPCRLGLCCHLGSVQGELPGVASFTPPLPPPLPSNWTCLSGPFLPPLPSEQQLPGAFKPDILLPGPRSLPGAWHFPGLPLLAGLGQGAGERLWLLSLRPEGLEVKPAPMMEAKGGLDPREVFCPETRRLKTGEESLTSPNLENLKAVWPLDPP
# How it was run: as §1
# ETS2 = biological target: T8, ETS2 (Homo sapiens, UniProt P15036 1-469); details: protein: recombinant; tags: N-terminal GST; dsDNA, one strand shown
# T8 sequence: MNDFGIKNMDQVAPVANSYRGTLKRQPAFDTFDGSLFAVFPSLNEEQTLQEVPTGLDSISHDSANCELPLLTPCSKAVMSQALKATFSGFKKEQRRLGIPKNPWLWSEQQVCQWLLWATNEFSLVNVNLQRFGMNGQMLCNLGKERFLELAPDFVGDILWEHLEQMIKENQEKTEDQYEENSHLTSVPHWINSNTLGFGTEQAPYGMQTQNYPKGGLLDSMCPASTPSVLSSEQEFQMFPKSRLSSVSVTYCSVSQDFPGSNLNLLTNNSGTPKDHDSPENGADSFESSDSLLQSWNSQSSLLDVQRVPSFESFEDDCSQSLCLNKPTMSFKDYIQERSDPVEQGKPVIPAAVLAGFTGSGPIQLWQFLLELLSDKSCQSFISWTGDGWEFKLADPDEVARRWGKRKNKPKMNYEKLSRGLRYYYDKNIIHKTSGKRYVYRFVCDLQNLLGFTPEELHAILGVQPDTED
# How it was run: as §1
# SPDEF = biological target: T9, SPDEF (Homo sapiens, UniProt O95238 1-335); details: protein: recombinant; tags: N-terminal GST; dsDNA, one strand shown
# T9 sequence: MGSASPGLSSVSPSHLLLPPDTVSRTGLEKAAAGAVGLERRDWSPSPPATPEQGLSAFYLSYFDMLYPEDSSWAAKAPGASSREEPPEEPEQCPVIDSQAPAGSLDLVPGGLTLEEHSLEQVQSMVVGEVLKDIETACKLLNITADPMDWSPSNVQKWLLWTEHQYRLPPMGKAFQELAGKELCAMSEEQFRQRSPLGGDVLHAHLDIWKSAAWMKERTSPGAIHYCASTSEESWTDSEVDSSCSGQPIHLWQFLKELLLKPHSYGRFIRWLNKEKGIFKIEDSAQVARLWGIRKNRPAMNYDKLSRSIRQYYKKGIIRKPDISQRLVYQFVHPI
# How it was run: as §1
# ETV7 = biological target: T10, ETV7 (Homo sapiens, UniProt Q9Y603 1-341); details: protein: recombinant; tags: N-terminal GST; dsDNA, one strand shown
# T10 sequence: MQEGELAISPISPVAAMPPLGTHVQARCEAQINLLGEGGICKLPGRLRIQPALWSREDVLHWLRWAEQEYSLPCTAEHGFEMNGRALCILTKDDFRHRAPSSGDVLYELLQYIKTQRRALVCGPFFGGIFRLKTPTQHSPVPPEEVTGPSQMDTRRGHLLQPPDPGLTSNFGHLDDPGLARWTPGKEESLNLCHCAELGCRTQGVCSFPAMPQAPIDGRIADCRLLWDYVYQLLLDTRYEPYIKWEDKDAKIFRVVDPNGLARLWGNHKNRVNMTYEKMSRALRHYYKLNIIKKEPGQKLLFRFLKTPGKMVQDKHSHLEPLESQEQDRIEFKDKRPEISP
# How it was run: as §1
# ELF5 = biological target: T11, ELF5 (Homo sapiens, UniProt Q9UKW6-2 1-255); details: protein: recombinant; tags: N-terminal GST; dsDNA, one strand shown
# T11 sequence: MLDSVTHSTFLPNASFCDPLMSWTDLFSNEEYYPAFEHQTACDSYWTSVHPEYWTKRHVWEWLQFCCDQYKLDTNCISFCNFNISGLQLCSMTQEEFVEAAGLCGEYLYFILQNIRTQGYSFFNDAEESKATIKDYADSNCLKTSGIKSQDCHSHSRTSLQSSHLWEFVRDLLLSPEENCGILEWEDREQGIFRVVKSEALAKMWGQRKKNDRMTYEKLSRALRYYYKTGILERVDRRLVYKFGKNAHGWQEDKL
# How it was run: as §1
# ETV3 = biological target: T12, ETV3 (Homo sapiens, UniProt P41162-2 1-143); details: protein: recombinant; tags: N-terminal GST; dsDNA, one strand shown
# T12 sequence: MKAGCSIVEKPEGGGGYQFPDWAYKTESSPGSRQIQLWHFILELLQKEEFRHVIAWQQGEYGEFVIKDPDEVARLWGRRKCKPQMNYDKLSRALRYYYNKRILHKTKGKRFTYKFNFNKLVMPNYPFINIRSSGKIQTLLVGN
# How it was run: as §1
# ETV6 = ETV6 (Homo sapiens, UniProt P41212 1-452); details: protein: recombinant; tags: N-terminal GST; dsDNA, one strand shown
# How it was run: as §1
# Chain of ETV5 (P41161 whole entry): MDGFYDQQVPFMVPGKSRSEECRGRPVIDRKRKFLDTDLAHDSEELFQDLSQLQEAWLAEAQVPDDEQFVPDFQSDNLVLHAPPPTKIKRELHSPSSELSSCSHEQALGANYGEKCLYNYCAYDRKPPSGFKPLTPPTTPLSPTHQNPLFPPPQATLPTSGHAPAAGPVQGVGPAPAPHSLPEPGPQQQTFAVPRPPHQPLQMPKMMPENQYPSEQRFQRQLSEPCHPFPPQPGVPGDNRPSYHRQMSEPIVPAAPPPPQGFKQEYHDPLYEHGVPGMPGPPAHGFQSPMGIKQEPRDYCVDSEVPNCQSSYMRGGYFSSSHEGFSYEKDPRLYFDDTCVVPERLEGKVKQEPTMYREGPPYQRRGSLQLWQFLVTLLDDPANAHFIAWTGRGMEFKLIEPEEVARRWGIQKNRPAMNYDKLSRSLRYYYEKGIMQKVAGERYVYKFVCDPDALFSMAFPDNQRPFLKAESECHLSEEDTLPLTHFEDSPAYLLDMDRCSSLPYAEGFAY
# Chain of CRX (O43186 whole entry): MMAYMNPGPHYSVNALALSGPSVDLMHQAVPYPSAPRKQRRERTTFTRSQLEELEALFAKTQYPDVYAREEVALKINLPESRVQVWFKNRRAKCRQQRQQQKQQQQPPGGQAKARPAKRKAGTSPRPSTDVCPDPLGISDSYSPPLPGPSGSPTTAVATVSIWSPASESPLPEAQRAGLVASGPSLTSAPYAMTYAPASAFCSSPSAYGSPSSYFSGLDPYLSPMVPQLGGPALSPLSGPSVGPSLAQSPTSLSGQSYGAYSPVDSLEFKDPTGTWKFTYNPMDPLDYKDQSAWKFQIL
# Chain of ELF4 (Q99607 whole entry): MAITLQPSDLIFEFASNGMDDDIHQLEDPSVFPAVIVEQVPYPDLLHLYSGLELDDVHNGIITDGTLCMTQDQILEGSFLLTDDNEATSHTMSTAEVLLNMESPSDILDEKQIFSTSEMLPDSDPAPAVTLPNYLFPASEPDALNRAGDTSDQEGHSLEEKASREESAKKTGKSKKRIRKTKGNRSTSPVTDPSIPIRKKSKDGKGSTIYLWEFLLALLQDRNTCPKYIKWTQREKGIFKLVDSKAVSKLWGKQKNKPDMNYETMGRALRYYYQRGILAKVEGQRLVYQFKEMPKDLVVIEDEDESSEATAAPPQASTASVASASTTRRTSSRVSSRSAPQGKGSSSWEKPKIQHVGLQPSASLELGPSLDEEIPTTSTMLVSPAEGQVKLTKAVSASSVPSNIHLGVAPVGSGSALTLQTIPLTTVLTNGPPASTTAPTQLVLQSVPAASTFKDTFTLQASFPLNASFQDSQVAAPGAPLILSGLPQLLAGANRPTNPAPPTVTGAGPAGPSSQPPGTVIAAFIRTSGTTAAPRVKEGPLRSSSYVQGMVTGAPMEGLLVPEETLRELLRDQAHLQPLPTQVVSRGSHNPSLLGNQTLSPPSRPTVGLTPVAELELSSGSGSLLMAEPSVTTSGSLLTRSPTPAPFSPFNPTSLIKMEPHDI
# Chain of ETV1 (P50549 whole entry): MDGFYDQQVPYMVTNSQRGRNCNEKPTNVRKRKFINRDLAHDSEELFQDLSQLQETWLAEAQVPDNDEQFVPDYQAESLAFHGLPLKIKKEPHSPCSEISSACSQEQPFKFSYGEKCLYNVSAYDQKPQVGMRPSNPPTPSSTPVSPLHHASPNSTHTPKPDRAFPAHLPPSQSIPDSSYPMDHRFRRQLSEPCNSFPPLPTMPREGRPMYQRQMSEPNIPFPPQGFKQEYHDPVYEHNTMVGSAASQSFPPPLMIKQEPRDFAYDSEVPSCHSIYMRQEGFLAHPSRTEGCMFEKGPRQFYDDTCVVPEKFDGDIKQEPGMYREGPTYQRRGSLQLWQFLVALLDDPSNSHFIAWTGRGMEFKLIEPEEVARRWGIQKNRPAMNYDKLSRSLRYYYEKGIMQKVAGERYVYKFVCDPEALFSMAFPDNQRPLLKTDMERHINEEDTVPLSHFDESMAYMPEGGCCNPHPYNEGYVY
# Chain of ETV6 (P41212 whole entry): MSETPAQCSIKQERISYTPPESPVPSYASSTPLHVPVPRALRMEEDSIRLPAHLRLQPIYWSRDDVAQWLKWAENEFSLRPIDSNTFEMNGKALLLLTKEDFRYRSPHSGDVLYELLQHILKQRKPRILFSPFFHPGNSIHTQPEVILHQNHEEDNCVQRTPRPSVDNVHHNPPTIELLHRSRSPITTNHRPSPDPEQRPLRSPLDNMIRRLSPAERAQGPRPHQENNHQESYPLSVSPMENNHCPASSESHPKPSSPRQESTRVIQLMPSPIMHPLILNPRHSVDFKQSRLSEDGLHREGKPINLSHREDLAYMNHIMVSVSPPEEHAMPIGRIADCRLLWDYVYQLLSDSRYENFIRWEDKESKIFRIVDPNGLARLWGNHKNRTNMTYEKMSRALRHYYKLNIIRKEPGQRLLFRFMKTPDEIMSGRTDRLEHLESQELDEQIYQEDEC
# Chain of HSF1 (Q00613 whole entry): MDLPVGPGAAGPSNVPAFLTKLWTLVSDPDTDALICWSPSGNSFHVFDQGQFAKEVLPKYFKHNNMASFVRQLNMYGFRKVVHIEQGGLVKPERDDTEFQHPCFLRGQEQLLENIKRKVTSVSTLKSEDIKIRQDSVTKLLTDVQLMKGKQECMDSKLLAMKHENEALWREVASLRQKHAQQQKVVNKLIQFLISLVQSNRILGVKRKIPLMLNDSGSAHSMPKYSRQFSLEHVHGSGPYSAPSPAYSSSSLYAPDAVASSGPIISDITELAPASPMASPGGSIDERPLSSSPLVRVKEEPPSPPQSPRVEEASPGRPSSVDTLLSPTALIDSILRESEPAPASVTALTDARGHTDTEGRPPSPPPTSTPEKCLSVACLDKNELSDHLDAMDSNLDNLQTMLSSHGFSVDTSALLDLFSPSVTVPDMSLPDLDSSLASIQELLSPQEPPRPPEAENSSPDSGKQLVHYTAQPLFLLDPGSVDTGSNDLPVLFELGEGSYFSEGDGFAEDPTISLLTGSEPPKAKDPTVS
sequence,measurement,setting,value
TCATTC,binding signal,FEV,"1.19 fold enrichment (6-mer frequency, TF over GST control)"
same,binding signal,ETV5,"1.19 fold enrichment (6-mer frequency, TF over GST control)"
same,binding signal,HSF1,"1.5 fold enrichment (6-mer frequency, TF over GST control)"
same,binding signal,SPIC,"1.13 fold enrichment (6-mer frequency, TF over GST control)"
same,binding signal,ELF4,"1.26 fold enrichment (6-mer frequency, TF over GST control)"
same,binding signal,ELK4,"1.34 fold enrichment (6-mer frequency, TF over GST control)"
same,binding signal,ETV2,"1.27 fold enrichment (6-mer frequency, TF over GST control)"
same,binding signal,ELF3,"1.2 fold enrichment (6-mer frequency, TF over GST control)"
same,binding signal,CRX,"1.22 fold enrichment (6-mer frequency, TF over GST control)"
same,binding signal,ETV1,"1.2 fold enrichment (6-mer frequency, TF over GST control)"
same,binding signal,ERF,"1.15 fold enrichment (6-mer frequency, TF over GST control)"
same,binding signal,ETV3L,"1.28 fold enrichment (6-mer frequency, TF over GST control)"
same,binding signal,ETS2,"1.13 fold enrichment (6-mer frequency, TF over GST control)"
same,binding signal,SPDEF,"1.09 fold enrichment (6-mer frequency, TF over GST control)"
same,binding signal,ETV7,"1.15 fold enrichment (6-mer frequency, TF over GST control)"
same,binding signal,ELF5,"1.12 fold enrichment (6-mer frequency, TF over GST control)"
same,binding signal,ETV3,"1.21 fold enrichment (6-mer frequency, TF over GST control)"
same,binding signal,ETV6,"1.24 fold enrichment (6-mer frequency, TF over GST control)"
